Experimental data as given in PubChem BioAssay (NCATS).
Inconclusive results are not listed. Active and inactive are the calls of the source. Calls follow the shape of the dose curve; as a rule, active = well fitted inhibition curve with a large enough effect; inconclusive = small, poorly fitted or top-dose-only effect; inactive = flat fitted curve, though single readings scatter.

Columns and labels:
CRL-7250 = normal cell line; assay: Cytotoxic Profiling of Annotated Libraries Using Quantitative High-Throughput Screening (AID 1296008); settings: Five cell lines viability, CellTiter-Glo ATP luminescence, 48-72 h; max response: stronger effect = lower value; as to max response: % is scaled to controls: 0 for no effect and ±100 for the full control effect
Outline: (§1)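 Compounds were pin-transferred onto cells and incubated 48 or 72 hr at 37 degree Celsius, 95% humidity. CellTiter-Glo was added, plates sat 10 min at room temperature, then ATP-coupled luminescence was imaged as the viability read-out.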

HEK293 = assay: as above; settings: Five cell lines viability, CellTiter-Glo ATP luminescence, 48-72 h; max response: stronger effect = lower value
Outline: as §1

HaCat [1] = assay: as above; settings: Five cell lines viability, CellTiter-Glo ATP luminescence, 48-72 h; max response: stronger effect = lower value
Outline: as §1

KB-3-1 = assay: as above; settings: Five cell lines viability, CellTiter-Glo ATP luminescence, 48-72 h; max response: stronger effect = lower value
Outline: as §1

NIH3T3 = assay: as above; settings: Five cell lines viability, CellTiter-Glo ATP luminescence, 48-72 h; max response: stronger effect = lower value
Outline: as §1

HACAT [2] = assay: qHTS assay to identify novel small-molecules to repurpose for Merkel cell carcinoma treatment (AID 1296009); settings: MCC and control cell lines, CellTiter-Glo viability, 72 h; at 44.8 µM (top of the series) unless noted
Outline: (§2)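 Luminescence from CellTiter-Glo, read 10 min after addition at room temperature, reported viability following a 72 hr, 37 degree celsius treatment with NPC or MIPE compounds in titration; values normalized to plate controls.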

HEK293T = assay: as above; settings: MCC and control cell lines, CellTiter-Glo viability, 72 h; series mostly up to 44.8 µM
Outline: as §2
Also: nearly all actives have a fitted effect of over 60% in size.

C=C1C2(CCC(=O)OC2(C)C)CC(OC(=O)/C(C)=C/C)C2(C)C13OC14C(=O)OC(C)(C(=O)C12C(=O)OC4C)C3OC(C)=O (configuration not stated)
inactive: outcome (CRL-7250) | outcome (HEK293) | outcome (HaCat [1]) | max response (KB-3-1) 6.83% | max response (NIH3T3) 4.63% | outcome (HACAT [2]) inactive [at 17.4 µM] | Potency (HEK293T)

Cn1ccnc1CCOC(c1cc2nccc(C(=O)O)c2[nH]1)c1ccccc1Cl (configuration not stated)
inactive: outcome (CRL-7250) | outcome (HEK293) | outcome (HaCat [1]) | max response (KB-3-1) 2.27% | max response (NIH3T3) 4.24% | outcome (HACAT [2]) | Potency (HEK293T)

CC(C)CC(=O)O[C@@H]1OC=C(CO[C@@H]2O[C@H](CO[C@@H]3O[C@H](CO)[C@@H](O)[C@H](O)[C@H]3O)[C@@H](O)[C@H](O)[C@H]2O)[C@H]2C[C@H](O)[C@@H](CO)[C@@H]12
inactive: max response (CRL-7250) 4.5% | outcome (HEK293) | outcome (HaCat [1]) | outcome (KB-3-1) | max response (NIH3T3) 0.598% | outcome (HACAT [2]) inactive [at 17.4 µM] | Potency (HEK293T)

CC(C)c1ccc(CC(=O)N2CCC[C@@H](c3cccc(OC(C)(C)C(=O)O)c3)C2)cc1
inactive: max response (CRL-7250) -8.91% | outcome (HEK293) | outcome (HaCat [1]) | outcome (KB-3-1) | max response (NIH3T3) -2.06% | outcome (HACAT [2]) | Potency (HEK293T)

O=C(O[C@@H]1O[C@H](CO)[C@@H](O)[C@H](O)[C@H]1O)c1c(O)cc(O)cc1/C=C/c1ccccc1
inactive: max response (CRL-7250) 2.06% | outcome (HEK293) | outcome (HaCat [1]) | outcome (KB-3-1) | max response (NIH3T3) 3.61% | outcome (HACAT [2]) inactive [at 17.4 µM] | Potency (HEK293T)

C[C@H](NCc1ccc(OCc2ccccc2F)cc1)C(N)=O
inactive: outcome (CRL-7250) | outcome (HEK293) | outcome (HaCat [1]) | max response (KB-3-1) -7.57% | max response (NIH3T3) 1.69% | outcome (HACAT [2]) | Potency (HEK293T)

C/C=C1/[C@H](O[C@@H]2O[C@H](CO)[C@@H](O)[C@H](O)[C@H]2O)OC=C(C(=O)OC)[C@H]1CC(=O)O[C@@H]1O[C@H](CO)[C@@H](O)[C@H](O)[C@H]1O
inactive: outcome (CRL-7250) | outcome (HEK293) | outcome (HaCat [1]) | outcome (KB-3-1) | max response (NIH3T3) 4.1% | outcome (HACAT [2]) inactive [at 17.4 µM] | Potency (HEK293T)

CC1(C(=O)O)CCCC2(C)C1CCC13CC(CCC21)C1(CO)OC31 (configuration not stated)
inactive: max response (CRL-7250) -3.21% | outcome (HEK293) | outcome (HaCat [1]) | max response (KB-3-1) 2.68% | outcome (NIH3T3) | outcome (HACAT [2]) | Potency (HEK293T)

COC(=O)C1=COC(OC2OC(CO)C(O)C(O)C2O)C2C1CC(OC(=O)C(O)CC(=O)O)C2C (configuration not stated)
inactive: max response (CRL-7250) -2.72% | outcome (HEK293) | outcome (HaCat [1]) | outcome (KB-3-1) | outcome (NIH3T3) | outcome (HACAT [2]) inactive [at 17.4 µM] | Potency (HEK293T)

CC(=O)N(O)CCCCCN1C(=O)CCC1=O
inactive: outcome (CRL-7250) | outcome (HEK293) | outcome (HaCat [1]) | max response (KB-3-1) 2.57% | outcome (NIH3T3) | outcome (HACAT [2]) | Potency (HEK293T)

O=C(O[C@H]1[C@@H]2C=CO[C@@H](O[C@@H]3O[C@H](CO)[C@@H](O)[C@H](O)[C@H]3O)[C@@H]2[C@@]2(CO)O[C@@H]12)c1ccc(O)c(O)c1
inactive: outcome (CRL-7250) | outcome (HEK293) | outcome (HaCat [1]) | max response (KB-3-1) 4.32% | outcome (NIH3T3) | outcome (HACAT [2]) inactive [at 17.4 µM] | Potency (HEK293T)

C/C=C(\C)C(=O)O[C@@H]1CC2[C@@H](CC=C3C[C@@H](O[C@H]4C[C@H](OC)[C@H](O[C@H]5C[C@H](OC)[C@H](O[C@H]6C[C@H](OC)[C@H](O[C@H]7C[C@@H](OC)[C@H](O[C@@H]8O[C@H](CO)[C@@H](O)[C@H](O)[C@H]8O)[C@@H](C)O7)[C@@H](C)O6)[C@@H](C)O5)[C@@H](C)O4)CC[C@@]32C)[C@@]2(O)CC[C@H](C(C)=O)[C@@]12C (some centres not stated)
inactive: max response (CRL-7250) 2.31% | outcome (HEK293) | outcome (HaCat [1]) | max response (KB-3-1) -8.02% | max response (NIH3T3) 0.771% | outcome (HACAT [2]) inactive [at 9.27 µM] | outcome (HEK293T) inactive [at 9.27 µM]

COc1cc(/C=C/c2cc(O)cc(O[C@@H]3O[C@H](CO)[C@@H](O)[C@H](O)[C@H]3O)c2)ccc1O
inactive: max response (CRL-7250) 2.61% | outcome (HEK293) | outcome (HaCat [1]) | max response (KB-3-1) 4.08% | outcome (NIH3T3) | outcome (HACAT [2]) inactive [at 17.4 µM] | Potency (HEK293T)

C=C1CC[C@H]2[C@@](C)(CCC(O)[C@@]2(C)CO)[C@@H]1C/C=C(/C(=O)O)C(O)CO (some centres not stated)
inactive: outcome (CRL-7250) | outcome (HEK293) | outcome (HaCat [1]) | max response (KB-3-1) 7.71% | outcome (NIH3T3) | outcome (HACAT [2]) | Potency (HEK293T)

CCCCNC(=O)[C@@H]1Cc2ccccc2N1C(=O)[C@@H](N)CC
inactive: max response (CRL-7250) -0.785% | outcome (HEK293) | outcome (HaCat [1]) | max response (KB-3-1) 6.18% | max response (NIH3T3) 3.92% | outcome (HACAT [2]) | Potency (HEK293T)

CC(C)CNC(=O)/C=C/CCCCc1ccc2c(c1)OCO2
inactive: max response (CRL-7250) -4.34% | outcome (HEK293) | outcome (HaCat [1]) | max response (KB-3-1) 4.53% | max response (NIH3T3) -0.808% | outcome (HACAT [2]) | Potency (HEK293T)
